The target of the experiment is Histone deacetylase 9 (Homo sapiens) (UniProt Q9UKV0). Briefly: HDAC9 deacetylase inhibition, profiling panel, selectivity assay for E-cadherin restoration project, biochemical, human (AID 651909).

Activity calls are given as the source filed them. No rule for the calls is given here.

Chain of Histone deacetylase 9 (Homo sapiens) (Q9UKV0 whole entry, looked up): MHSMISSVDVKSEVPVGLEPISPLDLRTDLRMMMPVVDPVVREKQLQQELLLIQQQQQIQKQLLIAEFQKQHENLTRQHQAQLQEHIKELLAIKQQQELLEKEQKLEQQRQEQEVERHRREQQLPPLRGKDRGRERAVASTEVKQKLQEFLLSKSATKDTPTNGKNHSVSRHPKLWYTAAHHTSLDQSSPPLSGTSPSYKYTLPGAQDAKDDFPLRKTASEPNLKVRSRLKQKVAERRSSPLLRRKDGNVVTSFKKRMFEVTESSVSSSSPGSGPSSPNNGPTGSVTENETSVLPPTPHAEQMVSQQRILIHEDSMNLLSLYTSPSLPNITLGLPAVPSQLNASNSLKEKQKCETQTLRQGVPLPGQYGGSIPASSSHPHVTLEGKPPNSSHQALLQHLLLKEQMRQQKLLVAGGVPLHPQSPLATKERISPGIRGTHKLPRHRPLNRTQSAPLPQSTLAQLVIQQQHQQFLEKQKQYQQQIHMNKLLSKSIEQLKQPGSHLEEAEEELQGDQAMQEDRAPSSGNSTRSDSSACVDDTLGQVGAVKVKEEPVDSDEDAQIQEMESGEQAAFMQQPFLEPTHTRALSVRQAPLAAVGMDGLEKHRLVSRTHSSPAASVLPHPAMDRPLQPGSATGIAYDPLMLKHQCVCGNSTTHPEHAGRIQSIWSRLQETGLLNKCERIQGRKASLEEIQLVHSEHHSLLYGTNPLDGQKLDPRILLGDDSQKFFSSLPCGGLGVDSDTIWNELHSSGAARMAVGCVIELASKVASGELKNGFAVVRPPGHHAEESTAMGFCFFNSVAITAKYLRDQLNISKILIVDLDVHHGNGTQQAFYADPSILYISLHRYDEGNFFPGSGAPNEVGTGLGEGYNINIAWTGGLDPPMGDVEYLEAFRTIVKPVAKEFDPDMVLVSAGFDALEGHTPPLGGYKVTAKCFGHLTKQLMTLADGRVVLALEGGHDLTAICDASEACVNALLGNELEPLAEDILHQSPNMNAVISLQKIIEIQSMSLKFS

With `O=C(NCCCNC(=O)c1ccc[nH]c1=O)c1cc(-c2ccccc2)on1`, the result was inactive.

The record behind these values is PubChem BioAssay AID651909 (Vanderbilt Specialized Chemistry Center, 2012).
